BH1578 lux ind = inducers of Vibrio cholerae quorum light production without autoinducers; V. cholerae BH1578 lux reporter, luminescence, 6 h; activation, % at 18.7 µM; 350,000 tested, 0.16% active; AID 588436; in the data active means activation mostly above about 9.7%, no sharp cut-off
PfHsp40 yeast = compounds rescuing yeast from Plasmodium falciparum HSP40 toxicity; S. cerevisiae expressing PfHsp40, growth rescue, ATP luminescence; growth rescue, % at 12.5 µM; 340,000 tested, 0.68% active; in the data active means growth rescue above about 28%, passing the limit was not always enough;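 further: yeast W303a lacking pdr1 and pdr3 grown in galactose medium; growth measured after three days at 30 °C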
Y pestis TopoI = inhibitors of Yersinia pestis topoisomerase I | Y. pestis Topo-I cleavage product accumulation, plate reader | activity, % at 10 µM | 360,000 tested, 0.064% active; in the data active means activity above about 50%, passing the limit was not always enough
TcdB inh = inhibitors of Clostridioides difficile toxin B glycohydrolase; TcdB glycohydrolase enzymatic assay, plate reader; inhibition, % at 9.99 µM; 350,000 tested, 0.24% active; AID 652162; in the data active means inhibition above about 10%
Mtb BioA inh = blocks M. tuberculosis BioA enzyme activity; 360,000 tested, 0.096% active; purified M. tuberculosis BioA enzyme, plate reader; inhibition, % at 9.99 µM; AID 602481; in the data active means inhibition above about 40%
DUSP3 inh = inhibitors of human VHR1 phosphatase (DUSP3). P51452. recombinant VHR phosphatase, pNPP absorbance. inhibition, % at 13.3 µM. 290,000 tested, 0.52% active; in the data active means inhibition above about 50%
Hits are given with their value; – = inactive; ? = inconclusive; · = no result shown. The list is not random: actives were taken first. Their share in the collection is about 1.2%.

SMILES	BH1578 lux ind	PfHsp40 yeast	Y pestis TopoI	TcdB inh	Mtb BioA inh	DUSP3 inh
C[C@@H]1CCCCO[C@H](CN(C)S(=O)(=O)c2ccc(F)cc2)[C@@H](C)CN([C@H](C)CO)C(=O)c2cc(NC(=O)Cc3ccccc3)ccc2O1	·	·	·	·	–	·
O=C(CCc1ccccc1)Nc1ncn[nH]1	–	–	–	·	–	53
O=C(NC1CC1)c1cccc(Oc2ccccc2)c1	–	77	–	–	–	–
CC(=O)Nc1ccc2c(c1)C(=O)N(C)[C@@H]1CC[C@@H](CC(=O)NCC3CC3)O[C@@H]1CO2	·	·	·	–	–	·
CCOC(=O)c1[nH]c2ccc(C)cc2c1NC(=O)CN1CCCCC1	–	–	–	·	–	–
CCOC(=O)c1sc(-c2ccc(C(F)(F)F)cc2)nc1O	–	132	–	–	·	–
O=C(COC(=O)c1ccc(Cl)nc1)Nc1c(Cl)cccc1C(F)(F)F	–	–	–	–	–	·
CCC(C)C(NC(=O)CCCNC(=O)CCC(=O)OC1O[C@H]2OC3(C)CC[C@H]4[C@H](C)CCC(C1C)C24OO3)C(=O)O (stereo partly drawn)	–	–	–	–	–	–
CC(C)C(C(=O)O)N1C(=O)/C(=C/C=C/c2ccco2)SC1=S (stereo not drawn)	–	–	–	·	·	52
CC1CCCN(CC(=O)Nc2cccc([N+](=O)[O-])c2)C1 (stereo not drawn)	–	–	–	–	–	–
COC(=O)c1cc(NCc2ccccc2F)ccc1N1CCOCC1	–	–	–	·	·	–
CCN(CC)c1ccc(Nc2nc(-c3cccnc3)cs2)cc1	–	–	–	–	–	57
Cc1ccc(OCc2cc(C(=O)N3CCc4sccc4C3)no2)cc1C	–	–	53.6	–	–	–
O=C(N/N=C/c1ccc(O)cc1)NC12CC3CC(CC(C3)C1)C2	–	–	–	19	–	–
NC(=O)CSc1nnc(-c2ccc(S(=O)(=O)N3CCCC3)cc2)o1	–	–	–	–	–	–
COc1cccc(CC(=O)NC2CCCN(Cc3ccc(Cl)cc3)C2)c1 (stereo not drawn)	–	–	–	–	–	53.3
COc1ccccc1N1CCN(C2CCCN(C(=O)CCN3CCCCO3)C2)CC1 (stereo not drawn)	–	–	–	–	–	51
NC(=O)c1ccsc1NC(=O)c1ccc(S(=O)(=O)N2CCCCC2)cc1	–	–	–	–	–	–
CCOc1cccc(OCC)c2c(C)[n+](CC3CCCO3)c(C)c1-2 (stereo not drawn)	–	?	–	·	–	52
CCOCCCNC(=O)c1cc2cc3cc(OC)ccc3nc2o1	–	–	–	–	–	53.0
COc1ccc(SC[C@H](C)CN2CC[C@H](NC(=O)OCc3ccccc3)CCC2=O)cc1	–	–	–	10.2	–	·
Cc1ccc(C)c(NC(=S)NNC(=O)c2csc3c2CCC(C)C3)c1 (stereo not drawn)	–	62	–	·	–	–
CCCCNC(=S)N(CCCO)Cc1cc2cc3c(cc2[nH]c1=O)OCCO3	–	–	–	–	–	51
COc1cc(NC(=O)c2cc(C)on2)cc(C(=O)Nc2cccc(C(F)(F)F)c2)c1	–	50	–	–	–	–
O=C(c1cnccn1)N1CC[C@@H]2[C@H]1c1cc(-c3ccccc3F)ccc1N[C@@H]2CO	·	·	·	–	–	·
SMILES	BH1578 lux ind	PfHsp40 yeast	Y pestis TopoI	TcdB inh	Mtb BioA inh	DUSP3 inh
Cc1cccc(NC(=S)NNC(=O)c2csc(C)c2)c1	–	–	–	–	·	–
O=C(CSc1ccc(-c2cccnc2)nn1)N1CCCc2ccccc21	·	·	·	–	·	–
CCNc1ccc(Br)cc(C(=O)/C=C/c2ccc3c(c2)OCO3)c1=O	–	37	–	·	–	–
O=S(=O)(Nc1ccccc1)c1ccc(Oc2ncc(C(F)(F)F)cc2Cl)cc1	–	282	–	·	–	–
COc1cccc(CN2CC(C(=O)N3CCCCCCC3)CCC2=O)c1 (stereo not drawn)	–	–	–	–	–	–
CCn1c(SCC(=O)Nc2nc(-c3ccc(C)cc3)cs2)nnc1-c1ccccc1	–	–	–	·	–	–
CCCCCCN1N=C(C)C(C(=O)c2ccc(Cl)cc2)C1=O (stereo not drawn)	–	519	–	·	·	–
COc1ccc(NC(=O)c2ccc(N3C(=O)C4CC=C(Cl)CC4C3=O)cc2)cc1 (stereo not drawn)	–	–	–	–	–	55.5
COC(=O)C1=C(c2ccc(F)cc2OCc2ccccc2)C[C@@H]2CC[C@H]1N2C(=O)NC(C)C	–	–	–	–	–	·
COCCn1c(SCC(=O)Nc2nnc(C)s2)nnc1-c1cc2ccccc2cc1O	–	–	–	·	–	–
CCOc1ccc2nc(NC(=S)N(C)C)sc2c1	–	122	–	·	–	–

High-throughput results deposited in PubChem by several laboratories.
